Compounds with a hit are over-represented: about 3.7% of the library has one in this group of screens.
FBA Mtb inh: Mtb FBA enzyme inhibitors, primary screen, biochemical, fluorescence, strain H37Rv. AID 588726, 2011. inhibition, % at 1 µM. 2.3% of 360,000 active. purified M. tuberculosis FBA, fluorescence read-out. Fructose-bisphosphate aldolase (Mycobacterium tuberculosis (strain ATCC 25618 / H37Rv)), …; in the data active = inhibition above about 27%
Mtb UGM inh: M. tuberculosis UGM enzyme inhibitors, primary screen, biochemical, fluorescence polarization, single point; UDP-galactopyranose mutase (Mycobacterium tuberculosis (strain ATCC 25618 / H37Rv)), …; purified UGM, fluorescence polarization probe displacement; AID 504406, 2011; inhibition, % at 10 µM; 0.06% of 320,000 active; in the data active = inhibition above about 10%, passing the limit was not always enough
GDH-TPI inh: GDH-TPI coupling enzyme inhibitors, primary screen, artefact control for M. tuberculosis FBA inhibitor project, biochemical, absorbance, full deck. GDH-TPI coupled enzyme counterscreen, NADH absorbance. inhibition, % at 4.8 µM. 1.2% of 360,000 active. AID 588335, 2011; in the data active = inhibition above about 30%
Mtb bLac sens: beta-lactam sensitization of Mtb H37Rv, H37Rv; 0.27% of 330,000 active; inhibition, % at 25 µM; M. tuberculosis H37Rv growth with meropenem, percent inhibition; call rule not given here;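 note: growth measured after seven days incubation then overnight dye step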
Rv3671c protease: Rv3671c serine protease inhibitors, primary screen, biochemical, fluorescence polarization, M. tuberculosis H37Rv; AID 2606, 2010; inhibition, % at 5.96 µM; P9WHR9; 0.048% of 320,000 active;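 note: extracellular domain of Rv3671c used as enzyme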
Target sequence (P9WHR9 whole entry, looked up, the tested form may be a part): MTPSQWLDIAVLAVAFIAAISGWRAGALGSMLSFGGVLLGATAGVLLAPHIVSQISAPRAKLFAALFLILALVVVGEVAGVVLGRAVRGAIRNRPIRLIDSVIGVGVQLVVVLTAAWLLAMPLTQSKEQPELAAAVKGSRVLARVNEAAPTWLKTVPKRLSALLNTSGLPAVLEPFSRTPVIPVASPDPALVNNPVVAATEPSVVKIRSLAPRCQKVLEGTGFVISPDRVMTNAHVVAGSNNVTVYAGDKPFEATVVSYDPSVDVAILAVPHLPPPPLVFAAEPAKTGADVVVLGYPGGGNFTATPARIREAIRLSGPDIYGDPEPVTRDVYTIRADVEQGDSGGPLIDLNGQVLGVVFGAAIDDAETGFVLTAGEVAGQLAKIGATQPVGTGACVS
FadD28 binding: inhibitors of FadD28 bisubstrate probe binding, primary screen, biochemical, fluorescence polarization, single point; Mycobacterium tuberculosis FadD28 fatty-acid-AMP ligase; inhibition, % at 12.5 µM; 0.22% of 360,000 active; in the data active = inhibition above about 8.5%, passing the limit was not always enough
Rv3671c confirm: Rv3671c serine protease inhibitors, retest, confirmation, biochemical, fluorescence polarization, M. tuberculosis H37Rv; inhibition, % at 5.96 µM; 40% of 140 active; AID 2761, 2010; shares compounds with Rv3671c protease
Large screens that a line does not name were inactive (follow-up assays come after a bar, where shown). Cut-off read from the data, not from the text of the source, unless noted: active = inhibition above about 38%; inactive = the rest.

CCNc1ccc2noc3c2c1C(=O)c1ccccc1-3	Mtb UGM inh 12, Rv3671c protease 130, FadD28 binding 52 | Rv3671c confirm 126
O=C(CN(C(=O)c1csnn1)c1ccc(F)c(Cl)c1)NC1CCCC1	none
Nc1cc(C(=O)O)c(N)c2c1C(=O)c1ccccc1C2=O	Rv3671c protease 61, FadD28 binding 8.3 | Rv3671c confirm 52
Cc1ccsc1/C=N/NC(=O)c1sccc1C	none
Nc1cc(=O)[nH]c(SCC(=O)Nc2nc3ccc([N+](=O)[O-])cc3s2)n1	none (no result: FBA Mtb inh, GDH-TPI inh, FadD28 binding)
O=C(O)c1cccc2c1NC(C(=O)O)C1CC(Sc3ccccc3[N+](=O)[O-])C(Cl)C21 (stereo not drawn)	Rv3671c protease 50, FadD28 binding 55 | Rv3671c confirm inactive
Cc1ccc2nc(-c3ccccc3C)oc(=O)c2c1	Rv3671c protease 62 | Rv3671c confirm 75
Cc1ccc(C(O)c2ncc(-c3ccc(Cl)cc3)[nH]2)cc1F (stereo not drawn)	none (no result: Mtb UGM inh, Mtb bLac sens, Rv3671c protease)
CCC(=O)N1CCc2cc(OC)c(OC)cc2C1COc1ccc(F)cc1 (stereo not drawn)	none
Cc1cc(NCc2ccccn2)n2c(nc3ccccc32)c1C#N	none (no result: Mtb UGM inh, Mtb bLac sens, Rv3671c protease)
C=CCNC(=O)CSc1n[nH]c(-c2cc(Cl)ccc2OC)n1	none
O=C(N/N=C/c1c(O)ccc2ccccc12)Nc1ccccc1	Rv3671c protease 40 (no result: FBA Mtb inh, GDH-TPI inh, FadD28 binding) | Rv3671c confirm 56
CNc1n[nH]c(-c2ccccc2)n1	none (no result: Mtb UGM inh, Mtb bLac sens, Rv3671c protease)
CCC(C)OC(=O)n1ccc(C(=O)Nc2nccs2)n1 (stereo not drawn)	Rv3671c protease 55 | Rv3671c confirm 49
Cn1c(=O)cc2c3c(c(N4CCCCC4)ccc31)C(=O)c1ccccc1-2	Rv3671c protease 52, FadD28 binding 32 | Rv3671c confirm inactive
C[C@H](CO)N1C[C@H](C)[C@H](CN(C)Cc2ccc(Oc3ccccc3)cc2)Oc2cc(Br)ccc2S1(=O)=O	none (no result: Mtb UGM inh, Mtb bLac sens, Rv3671c protease)
N#CCC(=O)Nc1ccc(C(=O)OCC(=O)Nc2ccccc2Sc2ccccc2)cc1	Rv3671c protease 81 | Rv3671c confirm inactive
O=C1c2ccccc2-c2onc3ccc(NCc4ccco4)c1c23	Mtb UGM inh 12, Rv3671c protease 106, FadD28 binding 12 | Rv3671c confirm 81
O=C(Nc1cc(C(F)(F)F)ccc1N1CCOCC1)c1cccc(S(=O)(=O)N2CCOCC2)c1	none (no result: Mtb UGM inh, Mtb bLac sens, Rv3671c protease)
CSC[C@@H]1NC(=S)N(c2ccc(C)cc2)C1=O	Rv3671c protease 91 | Rv3671c confirm 83
Cc1cc(C)c(-c2cc(NC(=O)COC(=O)c3ccc(NC(=O)CC#N)cc3)n(-c3ccccc3)n2)cc1C	Rv3671c protease 42 | Rv3671c confirm inactive
O=C(CSc1c(F)c(F)cc(F)c1F)Nc1ccc(C2SCCS2)cc1	Rv3671c protease 164 | Rv3671c confirm inactive
CCn1c(CSc2nnc(-c3cccnc3)n2-c2ccccc2C)nc2cc(C(=O)O)ccc21	Rv3671c protease 49 (no result: FBA Mtb inh, GDH-TPI inh, FadD28 binding) | Rv3671c confirm 64
Cc1nn(-c2ccc(Br)cc2)c(=O)c2ccccc12	Rv3671c protease 71 | Rv3671c confirm inactive
Cc1ccc(-c2ccccc2NC(=O)CS(=O)CC(=O)Nc2ccc(C)c(Cl)c2)o1 (stereo not drawn)	Rv3671c protease 78 | Rv3671c confirm inactive
O=C(NCC1CCCO1)c1ccccc1NS(=O)(=O)c1ccc(Br)s1 (stereo not drawn)	none (no result: Mtb UGM inh, Mtb bLac sens, Rv3671c protease)
CCOc1cc(C2Nc3ccccc3C(=O)N2c2ccccc2)ccc1O (stereo not drawn)	none
Cc1ccc2nc(-c3cccs3)oc(=O)c2c1	Rv3671c protease 52 | Rv3671c confirm 63
O=c1oc(-c2cccs2)nc2ccc(Br)cc12	none
COc1ccc(N/C=C(\C(C)=O)c2ccc(OC)c(OC)c2)cc1OC	Rv3671c protease 89 | Rv3671c confirm inactive
Cc1cc(=O)oc2c(CN(C)Cc3ccccc3)c(O)ccc12	none (no result: FBA Mtb inh)
